About 50,000 (12%) of roughly 420,000 compounds were called active. About 26% were inconclusive and are not listed. The call rests on the fitted dose curve; in most records, active means well fitted inhibition curve with a large enough effect; inconclusive means small, poorly fitted or top-dose-only effect; inactive means flat fitted curve, though single readings scatter. The entries come from a sample that favours actives as a whole. A call without a number means that no potency is given here. Where a SMILES comes first, the peptide text is derived from it. [ ]: non-standard residue; d: D form. ξ: configuration not given here. ξM = CSCCC(N)C(=O)O
Assay: qHTS for Inhibitors of human tyrosyl-DNA phosphodiesterase 1 (TDP1): qHTS in cells in presence of CPT; further: nearly all actives have a fitted effect of over 55% in size
Conditions: chicken DT40 Tdp1-/-;hTDP1 cells + 20 nM CPT, ATP luminescence, 48 h; series mostly up to 46.2 µM
In short: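 Chicken DT40 Tdp1-/- cells stably complemented with human TDP1 were seeded at 400 cells/well in medium containing 20 nM camptothecin, exposed to pin-transferred compounds, and grown at 37 °C for at least 48 hr. Viability was read as ATP luminescence.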
Potency means the concentration at half of the fitted maximal effect.

| SMILES | Potency |
| --- | --- |
| O=C1CCCCC1Sc1ccc(Cl)cc1[N+](=O)[O-] (stereo unspecified) | inactive |
| Cc1cc(C(=O)NC2CC(C)(C)Cc3c2cnn3-c2ccccc2)n[nH]1 (stereo unspecified) | inactive |
| CC(C)Oc1ccc(CCc2n[nH]c(=S)n2Cc2ccccc2)cc1 | 25.9 µM (active) |
| COC(=O)[C@@]1(Sc2ccc(C)cc2)CC(=O)N(c2cccc(SC)c2)[C@@H]1c1ccccc1 | 18.4 µM (active) |
| CCCCOc1ccc(CSC(=N)N)cc1[N+](=O)[O-] | 13 µM (active) |
| CCn1c(CNC(=O)C23CC4CC(CC(C4)C2)C3)nnc1SCC(=O)Nc1ccc(OC)cc1 | inactive |
| O=c1cnnc(Nc2ccccc2F)[nH]1 | inactive |
| CCN1CCN(Cc2nc3c(c(=O)n(C)c(=O)n3C)n2CC(=O)c2ccccc2)CC1 | inactive |
| COc1ccc(-c2nnc(SC(C)C(=O)NC3CC3)o2)cc1 (stereo unspecified) | inactive |
| C#CCOCCOCCOCCNc1nc(N2CCN(C(=O)CCCCCCCCCCNC(=O)[C@H](CCCCN)n3cc(C)nn3)CC2)nc(N2CCN(C(=O)CCCCCCCCCCNC(=O)[C@H](CO)n3cc(CCCSC)nn3)CC2)n1 | 14.6 µM (active) |
| CC(=O)N1CCOc2ccc(S(=O)(=O)N3CCC(C(=O)Nc4ccccc4F)CC3)cc21 | inactive |
| CC(NC(=S)Nc1ccccc1)C(c1cccs1)N1CCOCC1 (stereo unspecified) | inactive |
| Cc1noc(C)c1S(=O)(=O)N(C)C[C@H]1Oc2c(NC(=O)Nc3ccc4c(c3)OCO4)cccc2C(=O)N([C@H](C)CO)C[C@@H]1C | inactive |
| CN(CCO)S(=O)(=O)c1ccc2c(c1)C(=O)c1cc(S(=O)(=O)N(C)CCO)ccc1-2 | inactive |
| Cc1ccccc1C(=O)NC(=S)Nc1ccc(N2CCN(C(=O)c3ccccc3)CC2)cc1 | 10.3 µM (active) |
| CSC1=N/C(=C\C=C\c2cccs2)C(=O)S1 | 14.6 µM (active) |
| CCOc1ccc(OCC)c(NC(=O)CCS(=O)(=O)c2ccc(C)cc2)c1 | inactive |
| COc1cccc(NC(=O)CSc2nnc(Cc3ccc(OC)c(OC)c3)o2)c1 | inactive |
| COC(C[C@@H]1O[C@@H]1C(=O)[C@@H](C)OCc1ccccc1)OC | inactive |
| Cc1c(CC(=O)NCCCCCC(=O)O)c(=O)oc2cc3occ(-c4ccccc4)c3cc12 | inactive |
| CC1(C)C2CC[C@]3(C)C(CC=C4[C@@H]5C[C@@](C)(CO)CC[C@]5(C(=O)O)CC[C@]43C)[C@@]2(C)CC[C@@H]1O (stereo partly specified) | inactive |
| COc1cccc(-n2c(=S)sc3c(=O)n(-c4ccccc4C)c(SCC(=O)O)nc32)c1 | inactive |

| SMILES | Potency |
| --- | --- |
| O=C(O)c1ccc(Cn2cnc3c(=S)nc[nH]c32)cc1 | inactive |
| Cc1ccc(CNC(=O)Nc2nnc([C@H]3C[C@H](O)[C@@H](CO)O3)s2)cc1 | inactive |
| CN(C)S(=O)(=O)c1cccc(NC(=O)COC(=O)/C=C/c2cccs2)c1 | inactive |
| CC(C)Nc1ccc(-n2nc3ccccc3[n+]2[O-])cc1 | inactive |
| CN(C)S(=O)(=O)c1ccc(C(=O)NCCN=C2NS(=O)(=O)c3ccccc32)cc1 | inactive |
| Cc1nc2ccccc2cc1OCc1ccc(F)cc1 | 11.6 µM (active) |
| Cc1oc2c(C)c3oc(=O)c(CC(=O)N[C@@H](CC(C)C)C(=O)N[C@@H](Cc4ccccc4)C(=O)O)c(C)c3cc2c1C | inactive |
| CCOC(=O)CCCN1CC(O)=C(c2nc3ccccc3s2)C1=N | inactive |
| CCOC(=O)c1cnc(-n2nc(C)cc2C)nc1-n1nc(C)cc1C | inactive |
| COC(=O)c1ccccc1C(=O)NCc1nc(N2CCCC2)c2cccc(C)c2n1 | inactive |
| Cc1nn(CC#N)c(=O)n1N(C)c1ncc(C(F)(F)F)cc1Cl | inactive |
| CCOC(=O)N1CCN(C(=O)c2ccc(S(=O)(=O)Nc3cccc(C(F)(F)F)c3)cc2)CC1 | 16.4 µM (active) |
| COc1ccc2nc(SCc3ccccc3)nc(C)c2c1 | inactive |
| Cc1ccc(C)c(S(=O)(=O)N2CCN(c3ncnc4sccc34)CC2)c1 | 11.6 µM (active) |
| COc1ccc(C(=O)CSc2c(C(C)C)cnc3c2c(=O)n(C)c(=O)n3C)cc1 | 16.4 µM (active) |
| CCN(c1ccccc1)S(=O)(=O)c1cc2c(cc1C)n(C)c(=O)c(=O)n2C | inactive |
| COc1ccc(-n2c(-c3ccc(OC)c(OC)c3)n[nH]c2=S)cc1 | inactive |
| COc1ccc(CNC(=O)COC(=O)C2=Cc3ccccc3OC2)cc1 | inactive |
| CNC(=O)CN1C(=O)c2cccnc2Sc2ccccc21 | inactive |
| COc1ccc(NC(=O)C2CCC(CNC(=O)[C@@H]3Cc4ccccc4CN3)CC2)cc1 (stereo partly specified) | inactive |
| CCCc1nnc(SCC(=O)Nc2ccc(C(=O)OCC)cc2)o1 | 23.1 µM (active) |
| CCOCCCNC(=O)c1ccc(CS(=O)(=O)c2cccc(C(F)(F)F)c2)o1 | inactive |

| SMILES | Potency |
| --- | --- |
| O=C(O)c1cccc(NC(=S)N/N=C/c2c[nH]c3ccccc23)c1 | inactive |
| CC(=O)N1CCC2(CCCN(c3ncccn3)C2)CC1 | inactive |
| C=CCSc1nnc(NC(=O)c2ccc(NC(C)=O)cc2)s1 | inactive |
| COc1ccccc1-c1cc(C(F)(F)F)nc(S(=O)(=O)CCCC(=O)Nc2cc(C)ccc2O)n1 | inactive |
| Cc1nc2sccn2c(=O)c1S(=O)(=O)NCCc1ccccc1 | inactive |
| COc1ccc(Nc2oc(-c3ccccc3Cl)nc2C#N)cc1 | 2.91 µM (active) |
| CC(CCc1ccccc1)NC(=O)c1cnc(Cl)c(Cl)c1 (stereo unspecified) | inactive |
| O=C(CCNS(=O)(=O)c1ccccc1)NCCCc1ccccc1 | inactive |
| Cc1noc(C)c1S(=O)(=O)N(C)C[C@H]1Oc2ccc(NC(=O)C3CC3)cc2C(=O)N([C@H](C)CO)C[C@@H]1C | inactive |
| CO[C@H]1[C@@H]2C=CO[C@@H](O[C@H]3O[C@@H](CO)[C@H](O)[C@@H](O)[C@@H]3O)[C@@H]2[C@@]2(CO)O[C@@H]12 | inactive |
| CCOC(=O)C1(Cc2cccc(OC)c2)CCCN(C(=O)CCSC)C1 (stereo unspecified) | inactive |
| COC(=O)c1ccccc1NC(=O)Cn1c(=O)n(-c2cccc(C(F)(F)F)c2)c(=O)c2c(C)c(C)sc21 | inactive |
| CC(C)NC(=O)/C(C#N)=C\c1ccc(N(C)C)c(Br)c1 | inactive |
| O=c1oc(/C=C/c2ccccc2)nc2ccccc12 | inactive |
| Cc1ccc(-c2nc(=N)sn2Cc2ccccc2)cc1 | 4.47 µM (active) |
| O=C(O)/C=C/c1cn(-c2ccccc2)nc1-c1cccs1 | inactive |
| O=C(c1ccc2c(c1)N(Cc1ccccc1F)C(=O)c1ccccc1S2(=O)=O)N1CCOCC1 | inactive |
| NC(=O)C1CC(=O)N(c2ccc(OCC(=O)NCc3ccccc3)cc2)C1 (stereo unspecified) | inactive |
| CCCCc1ccc(S(=O)(=O)NC(=O)C2(C)CCN2C(=O)c2ccccc2)cc1 (stereo unspecified) | inactive |
| CC1CCCCN1C(=S)NCc1ccccc1 (stereo unspecified) | inactive |
| COC(=O)CNC(=O)C(CCSC)NC(C)=O (stereo unspecified) (Ac-[ξM]-Gly-OMe) | inactive |
| COc1cnc(-c2ccccn2)nc1Oc1ccc(C(C)(C)C)cc1 | 3.66 µM (active) |

| SMILES | Potency |
| --- | --- |
| CC(C)(C)OC(=O)CNC(=O)c1[nH]cnc1C(=O)N[C@@H](CCCCN)C(=O)OC(C)(C)C | inactive |
| COC(=O)C[C@H]1C=C[C@H](NC(=O)c2ccc(F)cc2)[C@@H](CO)O1 | inactive |
| COCC1CCN(C(=O)CCc2nnc(C3(c4ccc(Cl)cc4)CCC3)o2)C1 (stereo unspecified) | inactive |
| CC(C)(C)NC(=O)COc1ccc(CNc2ccc3[nH]c(=O)[nH]c3c2)cc1 | inactive |
| Cc1ccc(NC(=O)C2CC2c2ccccc2)cc1 (stereo unspecified) | inactive |
| CCN(CCCNC(=O)Cn1ncc2c([nH]c3ccccc32)c1=O)c1cccc(C)c1 | inactive |
| O=C(NCc1ccc(F)cc1)C1CCC(CNc2c(N3CCOCC3)c(=O)c2=O)CC1 (stereo unspecified) | inactive |
| O=C(NCCCN1CCCC1=O)c1cccc(S(=O)(=O)NCc2ccccc2)c1 | inactive |
| CCOCCCN(C)C1CCN(C(=O)c2oc3ccccc3c2NC(=O)Cc2cccc([N+](=O)[O-])c2)CC1 | inactive |
| O=C(NCc1ccco1)/C(=C/c1ccco1)NC(=O)c1ccccc1 | inactive |
| Cc1cc2ccccn2c1C(=O)c1cccc(S(=O)(=O)N2CCOCC2)c1 | 14.6 µM (active) |
| O=C(NCc1cccnc1)C12CC3CC(CC(C3)C1)C2 | inactive |
| Oc1ccc(N=Cc2sc3ccccc3c2Cl)cc1 | 13 µM (active) |
| COc1ccc(C(=O)NCC2CCCCC2)cc1S(=O)(=O)N1CCCC1 | inactive |
| C/C=C/C1=C(C(=O)O)N2C(=O)[C@@H](NC(=O)[C@H](N)c3ccc(O)cc3)[C@H]2SC1 | inactive |
| CCN(CC)CC(=O)c1c[nH]c2ccc(OC)cc12 | inactive |
| CN(C)S(=O)(=O)c1cc(NC(=O)CN2C(=O)NC3(CCCc4ccccc43)C2=O)ccc1Cl (stereo unspecified) | 16.4 µM (active) |
| Cc1ccc(Nc2cc(=O)n(C3CCCCC3)c(=O)[nH]2)cc1C | inactive |
| Cn1ccnc1SCC(=O)Nc1ccc2c(c1)OCCO2 | inactive |
| C=CC[C@H](CC(=O)N(CCO)Cc1ccccc1)C(=O)N[C@@H](COC(=O)[C@@H](CC=C)Cc1ccc(F)cc1)Cc1ccccc1 | 23.1 µM (active) |
| O=C(NCCCN1CCOCC1)c1cnn2c(-c3ccccc3)cc(-c3ccccc3)nc12 | 18.4 µM (active) |
| Cc1ccc(C(=O)NNc2ncnc3ccccc23)cc1 | inactive |

| SMILES | Potency |
| --- | --- |
| CCCCOc1ccc(-c2nnc(-c3ccco3)o2)cc1 | inactive |
| COc1cc(/C=C/CNC[C@H]2O[C@@H](n3cnc(C(N)=O)n3)[C@H](O)[C@@H]2O)ccc1O | inactive |
| COc1ccc(Cc2nnc(N/N=C/c3ccccc3O)[nH]c2=O)cc1OC | 0.0184 µM (active) |
| COc1ccc(-c2[nH][nH]c(=O)c2NC(=O)c2ccc([N+](=O)[O-])cc2)cc1 | inactive |
| COc1ccc(C(=O)C2CCCN(C(=O)c3cnsn3)C2)c(C)c1 (stereo unspecified) | inactive |
| Cc1nc(C(F)(F)F)ccc1C(=O)N1CCC1(C)C(=O)NS(=O)(=O)c1ccccc1Cl (stereo unspecified) | inactive |
| Cc1cccc(-c2nnc(SCC(=O)O)n2Cc2ccccc2)c1 | inactive |
| COc1ccc(-c2cc(C(=O)NC(Cc3c[nH]c4ccccc34)C(=O)O)c(C)o2)cc1OC (stereo unspecified) | 29.1 µM (active) |
| Cc1cc(C(=O)OCC(=O)Nc2ccccc2Cl)c(C)o1 | inactive |
| Cc1ccc([C@@H]2CC(=O)[C@@H]3CN(S(=O)(=O)c4ccc(C)cc4)[C@H](c4ccccc4F)C[C@@H]3N2S(=O)(=O)c2ccc(Cl)cc2)cc1 | inactive |
| CCOC(=O)c1ccc(NC(=O)CC2C(=O)N(c3cccc(OC)c3)C(=O)N2C2CCCCC2)cc1 (stereo unspecified) | 20.6 µM (active) |
| CC(C)=CCC/C(C)=C/CC/C(C)=C/CC/C(C)=C/CO | inactive |
| NS(=O)(=O)c1ccc(CNC(=S)NC(=O)c2ccco2)cc1 | inactive |
| COc1cc(COCC(O)CN2CCN(Cc3ccc4c(c3)OCO4)CC2)cc(OC)c1OC (stereo unspecified) | inactive |
| Cc1cccc(CN2CCC(n3nccc3NC(=O)c3ccccc3C)CC2)n1 | inactive |
| Cc1occc(=O)c1OCc1ccc(F)cc1 | inactive |
| COc1ccc(SCc2cc(=O)c3ccc(C)c(C)c3[nH]2)cc1 | inactive |
| CNC(=S)NNC(=O)c1cccn(Cc2ccccc2)c1=O | inactive |

From PubChem BioAssay AID686979 (National Center for Advancing Translational Sciences (NCATS), 2013)
